Source: the supplement of paper PMC10646978
± gives the standard deviation.

Columns and labels:
Settings in all cases: modulator concentration 10 µM
[1] = test system: RAW-Dual (murine macrophage reporter line); assay: NF-kB reporter (SEAP) activity fold change vs agonist alone; higher = enhanced NF-kB activity
Method in brief: (§1)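 RAW-Dual murine macrophage reporter cells were plated at 50 000 per well in 384-well plates, pin-transferred compound to 10 μM final, and pre-incubated for 1 hour at 37 °C before a PRR agonist was added and the cells incubated overnight. NF-κB activity was read from supernatant SEAP with QUANTI-Blue at 620 nm absorbance, and IRF activity from Lucia luciferase with QUANTI-Luc by luminescence. Each signal was expressed as fold change by dividing by the mean agonist-only control on the same plate. Two replicate plates were averaged, with errors obtained by propagation.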

[2] = test system: RAW-Dual (murine macrophage reporter line); assay: IRF reporter (Lucia luciferase) activity fold change vs agonist alone; higher = enhanced IRF activity
Method in brief: as §1

[3] = test system: RAW-Dual (murine macrophage reporter line); assay: viability score (confluency relative to resting cells, overnight) (fraction); higher = more viable, active = viable (0.7 or more)
Method in brief: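 Compound was added at a final 10 μM to RAW-Dual macrophages in 384-well plates and left overnight. Confluency was imaged with IncuCyte, and two masks were generated in IncuCyte software over all imaged wells. Each viability score is confluency relative to resting cells, and a compound met the cutoff only when both masks were above 70% of resting cells.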

[4] = agonist: CpG ODN 1826 0.5 ug/mL

Structure (SMILES)	NF-kB reporter [1, 4]	NF-kB reporter ([1]; agonist: LPS 0.1 ug/mL)	NF-kB reporter ([1]; agonist: MPLA […])	IRF reporter ([2]; agonist: 3'3'-cGAMP 10 ug/mL)	IRF reporter ([2]; agonist: LPS 0.1 ug/mL)	IRF reporter ([2]; agonist: MPLA […])	viability score [3]
COc1ccc(C(C)NC(=O)c2[nH]nnc2-c2ccc(F)cc2)cc1 (centres undefined)	1.17 ± 0.066	0.983 ± 0.14	1.01 ± 0.054	0.669 ± 0.026	1.01 ± 0.094	0.958 ± 0.15	0.997 (active)
Br.COc1ccc2c3c1OC1CC(O)C=CC31CCN(C)C2 (centres undefined)	1.06 ± 0.082	0.892 ± 0.095	1.04 ± 0.1	1 ± 0.04	1.34 ± 0.18	1.43 ± 0.27	0.999 (active)
CC1=C(C(=O)OCC(F)(F)C(F)(F)F)C(c2ccccc2)NC(=O)N1 (centres undefined)	0.847 ± 0.052	0.975 ± 0.077	0.863 ± 0.053	1.31 ± 0.05	1.34 ± 0.089	1.23 ± 0.23	0.934 (active)
Cc1ncc(CC(=O)N2CCC(c3ccccc3F)S(=O)(=O)CC2)s1 (centres undefined)	0.93 ± 0.041	0.961 ± 0.1	0.959 ± 0.053	0.983 ± 0.074	0.985 ± 0.14	0.998 ± 0.27	1.01 (active)
O=C(NC1CCOCC1)N1CCOC(c2cc(Cl)cc(Cl)c2)C1 (centres undefined)	0.83 ± 0.036	1.05 ± 0.083	1.09 ± 0.06	0.971 ± 0.045	1.35 ± 0.27	1.54 ± 0.52	0.968 (active)
COc1ccc2ccccc2c1-c1nnc2ccc(C(F)(F)F)cn12	0.87 ± 0.1	0.997 ± 0.056	0.854 ± 0.089	0.992 ± 0.036	1.37 ± 0.18	1.07 ± 0.2	1.01 (active)
N#CCCN(C1CCCCC1)S(=O)(=O)c1cccc2nsnc12	1.05 ± 0.083	0.826 ± 0.051	1.73 ± 0.58	0.867 ± 0.048	1.33 ± 0.077	1.28 ± 0.15	1.01 (active)
Cl.N=c1ccn2c(n1)OC1C(O)C(CO)OC12 (centres undefined)	1.41 ± 0.38	1.17 ± 0.17	1.16 ± 0.073	0.696 ± 0.026	1.15 ± 0.18	0.959 ± 0.091	0.733 (active)
CC(C)N1CCN(c2ccc(OC[C@H]3CO[C@](Cn4cncn4)(c4ccc(Cl)cc4Cl)O3)cc2)CC1	1.04 ± 0.078	1.15 ± 0.077	1.08 ± 0.027	0.832 ± 0.048	1.05 ± 0.042	1.02 ± 0.11	0.997 (active)
COC(=O)COc1ccc2oc(=O)cc(-c3cc4cccc(OC)c4o3)c2c1	0.858 ± 0.065	1.06 ± 0.12	1.05 ± 0.025	0.928 ± 0.052	0.872 ± 0.084	1.04 ± 0.086	0.992 (active)
COc1ccccc1Cn1c(SC)nc2c(-c3ccccc3)c[nH]c2c1=O	1.51 ± 0.064	0.889 ± 0.11	0.997 ± 0.053	0.114 ± 0.0059	1.05 ± 0.19	1.41 ± 0.36	0.948 (active)
Cc1nc(NC(=O)N2CCC[C@H]2C(N)=O)sc1-c1ccnc(C(C)(C)C(F)(F)F)c1	0.626 ± 0.034	0.894 ± 0.072	1.6 ± 0.66	0.916 ± 0.066	1.18 ± 0.24	1.32 ± 0.33	1.02 (active)
COc1ccc(NC(=O)CN(c2ccc(F)cc2)S(C)(=O)=O)c(OC)c1	0.872 ± 0.073	0.896 ± 0.067	1.05 ± 0.099	0.921 ± 0.042	1.23 ± 0.089	1.35 ± 0.14	0.999 (active)
Cc1occc1C(=O)Nc1ccc(F)c(F)c1	1.07 ± 0.12	0.998 ± 0.16	1.11 ± 0.055	0.704 ± 0.042	1.07 ± 0.081	1.46 ± 0.14	0.927 (active)
COc1ccccc1OCC(O)CN1CCN(CC(=O)Nc2c(C)cccc2C)CC1 (centres undefined)	0.99 ± 0.087	0.943 ± 0.089	1.06 ± 0.056	0.967 ± 0.092	0.996 ± 0.061	0.936 ± 0.078	1 (active)
O=C(CCCN1CCC(O)(c2ccc(Cl)cc2)CC1)c1ccc(F)cc1	0.827 ± 0.13	0.893 ± 0.074	1.12 ± 0.098	1.05 ± 0.071	1.36 ± 0.092	1.38 ± 0.13	1.01 (active)
NC(=O)c1ccc(I)c([N+](=O)[O-])c1	0.743 ± 0.25	0.842 ± 0.23	0.828 ± 0.046	0.678 ± 0.024	0.905 ± 0.32	1 ± 0.13	0.981 (active)
CCN(CC)c1ccc(C=Nn2nnnc2N)c(O)c1	1.01 ± 0.078	0.869 ± 0.1	1.13 ± 0.11	0.942 ± 0.039	1.06 ± 0.13	1.44 ± 0.29	0.955 (active)
CSc1nc2ccc(Nc3nc(N4CCCC4)nc(N4CCCC4)n3)cc2s1	0.838 ± 0.086	0.962 ± 0.06	1.05 ± 0.096	0.906 ± 0.043	1.31 ± 0.13	1.55 ± 0.15	1.02 (active)
COc1ccc(C2Sc3ccccc3N(CCN(C)C)C(=O)C2OC(C)=O)cc1.Cl (centres undefined)	1.01 ± 0.29	1 ± 0.05	1.08 ± 0.092	0.966 ± 0.033	1.15 ± 0.15	1.2 ± 0.12	0.992 (active)
CCC(C(=O)Nc1cc(Cl)cc(Cl)c1)c1ccccc1 (centres undefined)	0.851 ± 0.05	1.16 ± 0.098	1.11 ± 0.045	1.09 ± 0.083	1.11 ± 0.062	0.97 ± 0.12	0.991 (active)
Cc1oncc1C(=O)NCCn1nc(C(F)(F)F)cc1C1CC1	1.06 ± 0.096	1.05 ± 0.081	0.991 ± 0.067	0.972 ± 0.039	0.978 ± 0.087	0.935 ± 0.21	1 (active)
CCN(CC)CCN1C(=O)C(O)=C(C(=O)c2ccc(C)cc2)C1c1ccccc1 (centres undefined)	0.996 ± 0.078	0.974 ± 0.064	0.893 ± 0.041	0.827 ± 0.059	0.999 ± 0.11	0.896 ± 0.2	0.996 (active)
O=[N+]([O-])c1ccc(N2CCOCC2)c(-c2nnn[nH]2)c1	0.98 ± 0.25	1.05 ± 0.11	0.918 ± 0.085	0.938 ± 0.045	1.11 ± 0.14	1.29 ± 0.17	0.996 (active)
O=C(Cn1c(=O)oc2ccccc21)N1Cc2cncnc2C1	0.853 ± 0.24	1.04 ± 0.052	0.988 ± 0.065	0.921 ± 0.042	0.991 ± 0.15	0.991 ± 0.12	0.998 (active)
O=C1c2ccccc2C(=O)C1c1ccccn1	0.912 ± 0.069	1.08 ± 0.087	0.993 ± 0.021	0.897 ± 0.055	0.976 ± 0.075	0.95 ± 0.091	0.987 (active)
c1ccc(OCc2nnc(-c3ccccc3)o2)cc1	1.15 ± 0.1	1.19 ± 0.09	1.14 ± 0.037	0.87 ± 0.078	0.937 ± 0.044	0.973 ± 0.076	0.999 (active)
